Laboratory results taken from the supplement of paper PMC6555819.

How the values were obtained:
Test in all cases: PBM binding z-score (relative to random genomic background probes); higher = stronger binding; sequences stand for … in GC…GCGATTGACAGCGTAGAATGAAGG
[1] = tested on: FXR:RXRa (NR concentration 270 nM, RXRa partner concentration 90 nM)
How it was run: (§1)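 Ligand-free nuclear receptor dimers were bound for 1 h to custom Agilent 4×180K protein-binding microarrays. Detection used antibodies against each partner (one per run). Binding z-scores rest on regression-normalized fluorescence, with random background probes as the reference.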

[2] = tested on: LXRa:RXRa (NR concentration 270 nM, RXRa partner concentration 90 nM)
How it was run: as §1

[3] = tested on: LXRa homodimer (NR concentration 270 nM)
How it was run: as §1

[4] = tested on: LXRb:RXRa (NR concentration 270 nM, RXRa partner concentration 90 nM)
How it was run: as §1

[5] = tested on: LXRb homodimer (NR concentration 270 nM)
How it was run: as §1

[6] = tested on: PPARa:RXRa (NR concentration 270 nM, RXRa partner concentration 90 nM)
How it was run: as §1

[7] = tested on: PPARg:RXRa (NR concentration 180 nM, RXRa partner concentration 90 nM)
How it was run: as §1

[8] = tested on: PPARg:RXRa 270nM:90nM, anti-RXR (NR concentration 270 nM, RXRa partner concentration 90 nM)
How it was run: as §1

[9] = tested on: PPARg:RXRa 30nM:10nM, anti-RXR (NR concentration 30 nM, RXRa partner concentration 10 nM)
How it was run: as §1

[10] = tested on: PPARg:RXRa 90nM:30nM, anti-RXR (NR concentration 90 nM, RXRa partner concentration 30 nM)
How it was run: as §1

[11] = tested on: PPARg:RXRa DBDmut IVT, anti-RXR (DBD mutation: RXRa K156A/R161A, NR concentration 270 nM, RXRa partner concentration 90 nM)
How it was run: as §1

[12] = tested on: PPARg:RXRa IVT, anti-PPARg (NR concentration 270 nM, RXRa partner concentration 90 nM)
How it was run: as §1

[13] = tested on: PPARg DBDmut:RXRa IVT, anti-PPARg (DBD mutation: PPARg1 K132A/R137A, NR concentration 270 nM, RXRa partner concentration 90 nM)
How it was run: as §1

[14] = tested on: PPARg DBDmut IVT, anti-PPARg (DBD mutation: PPARg1 K132A/R137A, NR concentration 270 nM)
How it was run: as §1

[15] = tested on: PPARg homodimer (NR concentration 180 nM)
How it was run: as §1

[16] = tested on: PXR:RXRa (NR concentration 270 nM, RXRa partner concentration 90 nM)
How it was run: as §1

[17] = tested on: PXR homodimer (NR concentration 270 nM)
How it was run: as §1

[18] = tested on: RARa:RXR (NR concentration 270 nM, RXRa partner concentration 90 nM)
How it was run: as §1

[19] = tested on: RARa homodimer (NR concentration 270 nM)
How it was run: as §1

[20] = tested on: RARb:RXRa (NR concentration 270 nM, RXRa partner concentration 90 nM)
How it was run: as §1

Sequence | PBM binding z-score [1] | PBM binding z-score [2] | PBM binding z-score [3] | PBM binding z-score [4] | PBM binding z-score [5] | PBM binding z-score [6] | PBM binding z-score [7] | PBM binding z-score [8] | PBM binding z-score [9] | PBM binding z-score [10] | PBM binding z-score [11] | PBM binding z-score [12] | PBM binding z-score [13] | PBM binding z-score [14] | PBM binding z-score [15] | PBM binding z-score [16] | PBM binding z-score [17] | PBM binding z-score [18] | PBM binding z-score [19] | PBM binding z-score [20]
CCGACTGGGGTAGAAAGGTTACCATACCATCCGG | 0.17 | 0.786 | -0.133 | 1.06 | -1.02 | 2.58 | 2.04 | 3.63 | 1.08 | 3.32 | 0.466 | 1.2 | -1.23 | -0.59 | 1.69 | 1.32 | -0.0597 | 2.45 | 0.375 | 1.72
TCATATAAGTAATACAGGTGAAAGTCGGCATCTA | 1.33 | 1.22 | 0.589 | 1.15 | 0.275 | 1.79 | 1.29 | 2.38 | 4.28 | 3.42 | 3.37 | 1.87 | 0.985 | 0.83 | 1.07 | 0.888 | 0.782 | 1.1 | 1.95 | 0.567
AGAACGAGGGCATGCTGAGTTGATAGCAGAGTAG | 0.426 | 0.131 | -0.52 | -0.164 | -1.15 | 1.12 | 0.939 | 0.666 | 0.00172 | 0.416 | 2.87 | 1.99 | 0.0501 | -0.0747 | -0.0685 | 1.14 | 0.117 | 0.374 | -0.883 | 1.89
AGAACGAGGGCACGCTGAGTTGATAGCCGAGTAG | 0.799 | 0.509 | -0.574 | 0.154 | -0.961 | 2.17 | 2.04 | 1.7 | -0.0721 | 0.936 | 4.46 | 4.04 | 0.489 | 0.266 | 0.0307 | 1.21 | -0.287 | 0.916 | -0.217 | 2.42
CAAACTAGGTCAAGGTCAAAGTGGGTTTGTGCCA | 6.71 | 5.42 | 3.68 | 4.73 | 1.29 | 6.04 | 9.42 | 7.89 | 6.5 | 8.27 | 8.63 | 8.56 | 2.16 | 1.39 | 3.95 | 5.56 | 2.52 | 5.18 | 1.68 | 5.14
GCTAGTTGGTCAGTAAAAGGTCACTCACCGGTCG | 2.88 | 3.91 | 4.1 | 3.49 | 0.861 | 3.87 | 1.93 | 4.19 | 1.77 | 3.49 | 1.28 | 2.47 | -0.335 | 0.0493 | 3.31 | 4.53 | 0.779 | 5.19 | 1.56 | 4.12
ATCGAAAGGTCGAGCTGAGTATAGAGAAAGGGAA | 4.53 | 3.69 | -0.419 | 2.54 | 0.538 | 4.36 | 2.96 | 3.02 | 1.22 | 1.96 | -0.357 | 1.22 | 1.33 | 0.108 | 0.956 | 2.5 | -0.467 | 2.89 | 0.139 | 3.94
TCTCGGAGGACACGAAGGTCAGAGCATTCCAGAG | 1.29 | 0.948 | 0.206 | 0.97 | -0.998 | 1.88 | 0.742 | 1.63 | 2.05 | 1.74 | 1.39 | 1.39 | -0.898 | -1.01 | 0.93 | 1.74 | 0.89 | 1.61 | 0.282 | 3.07
CCTATTGGGCCATCAGGTCATTGATATCAACGTT | 1.84 | 1.28 | 1.09 | 1.42 | -0.199 | 2.25 | 1.29 | 2.49 | 0.897 | 1.88 | 3.63 | 3.39 | 0.758 | 0.0799 | 1.42 | 1.84 | 0.775 | 2 | 0.136 | 2.25
TCATATAGGTATAGGTGAAAGTCGAACGATATGA | 0.449 | 0.366 | -0.346 | 0.177 | -0.47 | 1.42 | 1.72 | 2.44 | 3.51 | 3.05 | 2.01 | 1.55 | 0.818 | 1.13 | 0.0595 | 0.316 | 0.0974 | 0.665 | 0.0245 | 0.587
ACTCGGAGGACAAGGGTCAGAGCTACGCCAGTGA | 2 | 1.9 | -0.11 | 1.6 | -0.535 | 3.37 | 4.49 | 4.83 | 2.75 | 4.25 | 0.222 | 1.88 | -0.0175 | 0.0941 | 1.36 | 1.93 | -0.342 | 2.63 | 0.214 | 3.29
TAGCGTAGGTCAGATCGGGCCAGTATACGCTATA | 2.62 | 1.36 | -0.421 | 0.809 | -0.55 | 1.99 | 0.602 | 0.725 | 0.0137 | 0.225 | -0.503 | 0.617 | -0.164 | -0.912 | -0.143 | 1.48 | -0.976 | 1.23 | -1.14 | 3.07
CATACAGGGTCAGCTAGGCCAGAGTTGGGACGGC | 4.25 | 2.86 | -0.145 | 2.06 | 0.341 | 4.17 | 3.24 | 2.97 | 0.45 | 1.6 | 1.33 | 2.34 | 0.63 | 0.195 | 0.968 | 1.85 | -0.0328 | 2.78 | 0.28 | 4.17
ATCGAAAGATCGTGAGGTGAGTATACAGAAAGGC | 0.0329 | -0.211 | 0.0924 | -0.208 | -0.374 | 0.327 | 0.669 | -0.00875 | 0.225 | 0.106 | -1.15 | 0.285 | 0.657 | 0.767 | -0.197 | -0.0729 | -0.403 | 0.277 | -0.457 | 0.133
